# In the library only some 19% were active in any assay of this set; here they are far more common.
# IL-1B inflam inh = qHTS for Inhibitors of Inflammasome Signaling: IL-1-beta AlphaLISA Primary Screen; THP-1 LPS/ATP IL-1B secretion, AlphaLISA, 16 h; hits give low values; activity change, % at 57.5 µM; 4.7% of 360,000 active; in the data active means activity change below about -50%; inconclusive means mostly about -30% to -49%; further: on the % scale 0 is the no-effect control and ±100 the full control effect
#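 THP-1 cells pretreated 1 hr with compounds (up to 57.5 uM final), then stimulated with LPS (250 ng/mL final) plus ATP (1.25 mM final); secreted IL-1B measured by AlphaLISA after 16 hr, decreased signal indicating inhibition.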
# TGFb SMAD3 inh = qHTS for Inhibitors of TGF-b. AID 588855, 2011. 1.2% of 410,000 active. Potency, µM (highest dose often 46.1 µM), for inactives: at the highest dose activity, negative = inhibition, actives largely listed as inhibitors. HepG2 CAGA-GFP TGF-b/SMAD3 reporter, GFP fluorescence, 18 h; TGF-beta stimulated, 500 pg/mL final; further: potency means the concentration at half of the fitted maximal effect; on the % scale 0 is the no-effect control and ±100 the full control effect; nearly all actives have a fitted effect of over 65% in size
#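 Using HEPG2 CAGA-GFP reporter cells at 1000 cells/well, we pinned test compounds, stimulated with recombinant TGF-beta (500 pg/mL final) and measured total well GFP after 18 h.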
# TDP1 cell noCPT = qHTS for Inhibitors of human tyrosyl-DNA phosphodiesterase 1 (TDP1): qHTS in cells in absence of CPT | Potency, µM (series often up to 46.2 µM), inactives show at the highest dose activity change, negative = growth inhibition, most hits filed as inhibitors | 15% of 420,000 active | AID 686978, 2013 | DT40 Tdp1-/- hTDP1 cells, no CPT, ATP luminescence, 48 h; further: potency means the concentration at half of the fitted maximal effect; on the % scale 0 is the no-effect control and ±100 the full control effect; nearly all actives have a fitted effect of over 55% in size
#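 Chicken DT40 Tdp1-/- cells complemented with human TDP1, screened without camptothecin (DMSO vehicle only), 400 cells/well. Compounds pin-transferred, cells incubated at 37 °C for at least 48 hr. Growth read as ATP-dependent luminescence (CellTiter-Glo, 30 min at RT).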
# HepG2 tox = qHTS for Inhibitors of TGF-b: Cytotox Counterscreen | Potency, µM (series often up to 46.1 µM), for inactives: at the top dose activity change, negative = cytotoxicity, hits mostly cytotoxic | HepG2 CAGA-GFP viability, ATP luminescence, 18 h | 0.76% of 410,000 active; further: potency means the concentration at half of the fitted maximal effect
#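 CellTiter-Glo luminescence gave cytotoxicity after 18 hours at 37 degrees C. The cells were HepG2 CAGA-GFP in 1% FBS DMEM, stimulated with 500 pg/mL TGF-beta after compound addition. %Activity was normalised to no-cell wells (complete cell-killing) and DMSO (no toxicity), and curves were fitted and classified.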
# TDP1 cell CPT = qHTS for Inhibitors of human tyrosyl-DNA phosphodiesterase 1 (TDP1): qHTS in cells in presence of CPT; 12% of 420,000 active; Potency, µM (titrated, usually from 46.2 µM), for the others: top-dose activity change, negative = growth inhibition, hits mostly inhibitors; AID 686979, 2013; chicken DT40 Tdp1-/-;hTDP1 cells + 20 nM CPT, ATP luminescence, 48 h; further: potency means the concentration at half of the fitted maximal effect; on the % scale 0 is the no-effect control and ±100 the full control effect; nearly all actives have a fitted effect of over 55% in size
#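 Cell growth measured by CellTiter-Glo luminescence after a minimum 48 h, 37 C compound exposure with 20 nM CPT in Tdp1-knockout DT40 cells stably expressing hTDP1, seeded 400/well; qHTS titration format.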
# S-ASM inh = Inhibitors of Secretory Acid Sphingomyelinase (S-ASM): qHTS. Potency, µM (series often up to 57.5 µM), for the others: at the top dose activity change, negative = inhibition, most hits filed as inhibitors. 0.006% of 340,000 active. placental ASM, HMU-PC fluorogenic substrate, 60 min. Sphingomyelin phosphodiesterase (Homo sapiens), P17405; further: potency means the concentration at half of the fitted maximal effect
# Target sequence (P17405 47-631 limits assumed): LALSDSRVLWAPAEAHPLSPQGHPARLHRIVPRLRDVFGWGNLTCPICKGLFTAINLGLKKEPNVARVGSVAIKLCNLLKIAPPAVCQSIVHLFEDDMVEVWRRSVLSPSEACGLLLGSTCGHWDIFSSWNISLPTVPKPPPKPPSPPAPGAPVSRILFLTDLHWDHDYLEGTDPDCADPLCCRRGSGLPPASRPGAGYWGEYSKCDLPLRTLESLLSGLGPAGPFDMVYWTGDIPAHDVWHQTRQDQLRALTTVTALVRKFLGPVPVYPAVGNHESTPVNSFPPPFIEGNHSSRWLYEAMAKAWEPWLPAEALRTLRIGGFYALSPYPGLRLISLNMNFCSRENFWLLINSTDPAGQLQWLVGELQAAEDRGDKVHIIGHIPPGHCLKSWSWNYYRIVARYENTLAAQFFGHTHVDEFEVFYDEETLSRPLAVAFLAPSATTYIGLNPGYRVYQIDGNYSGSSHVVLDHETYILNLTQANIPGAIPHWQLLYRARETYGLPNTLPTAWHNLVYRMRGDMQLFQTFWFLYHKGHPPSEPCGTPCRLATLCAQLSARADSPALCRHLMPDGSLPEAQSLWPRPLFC
#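 Fluorescence read-out (Ex 386 nm, Em 447 nm) after stopping the reaction at pH 10. Enzyme: ASM from human placenta; substrate HMU-PC0, 9 uM final; 60 min, 37 °C. Compound preincubation 10 min, ambient temperature.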
# Starred values were filed as active, the others as inactive; ? = inconclusive; · = no result given. Unless noted, the call rests on the fitted dose curve; in most records, active means well fitted curve in the direction sought with a large enough effect; inconclusive means small, poorly fitted or top-dose-only effect, or another doubt; inactive means no such curve, though single readings can be large; an effect the other way counts as inactive or inconclusive.
SMILES,IL-1B inflam inh,TGFb SMAD3 inh,TDP1 cell noCPT,HepG2 tox,TDP1 cell CPT,S-ASM inh
CN1CCN(c2ncnc3ccc(-c4cccnc4)cc23)CC1,·,·,?,·,16µM*,·
CN1CCN(c2nc(Nc3cccc(C(F)(F)F)c3)nc(N3CCOCC3)n2)CC1,-59*,?,?,-87%,?,-9%
O=C(C1CCC1)N1CCc2cc(S(=O)(=O)N3CCCCC3)ccc21,7,6%,?,-8%,?,3%
Cc1cn([C@H]2C[C@H](O)[C@@H](/C=C/C(=O)NCc3cccc4ccccc34)O2)c(=O)[nH]c1=O,-14,?,6%,-2%,3%,·
Cc1oc(C(=O)Nc2ccc(O)cc2)cc1COc1ccccc1,-6,-9%,16µM*,-18%,?,-3%
CCc1nc2ccc(C(=O)N(CC)CCN(C)C)cn2c1N(C=O)CCC(C)C,16,18%,-7%,-3%,?,·
COc1ccccc1NC(=O)NNC(=O)c1ccc2c(c1)NC(=O)C(C)(C)O2,20,1%,?,2%,23µM*,1%
CC(C(=O)N(C)C1CCCCC1)N1CCC(C(N)=O)CC1 (configuration not stated),-10,-2%,0%,-9%,-9%,3%
CC1(C(=O)NS(=O)(=O)c2ccccc2OC(F)(F)F)CCN1C(=O)c1ccccc1 (configuration not stated),-2,3%,-3%,-1%,2%,·
COc1ccc(-c2onc3ccc(Cl)cc23)cc1,?,-1%,-16%,-9%,?,6%
O=C(Cn1c2ccccc2c2nc3n(c(=O)c21)CCS3)Nc1ccccc1,-9,-7%,?,-20%,21µM*,1%
CCOC(=O)C1=C(C)NC(C)=C(C(=O)OCC)C1C(=O)OCC(=O)N(C)Cc1ccccc1,?,0%,-27%,-4%,-6%,110%
O=C1N=C2SCCN2/C1=C\c1ccc(Cl)cc1,-68*,0%,?,-28%,-28%,2%
O=c1cc(-c2cccc(Br)c2)oc2cccc(O)c12,15,0%,?,-33%,-24%,0%
CCCNC(=O)C1(C)CCCN(Cc2c(F)cccc2F)C1 (configuration not stated),0,-3%,?,-23%,-27%,·
O=C1CCCN1c1ccc([N+](=O)[O-])cc1,7,13%,-30%,-2%,10%,·
CSCCC(c1nc2ccccc2[nH]1)n1c(-c2cc(C(F)(F)F)cc(C(F)(F)F)c2)nc2ccccc21 (configuration not stated),-21,·,16µM*,·,?,·
CC(C)C[C@H]1CNC(=S)N1C[C@H]1CCCN1C[C@H](CC(C)C)N1C[C@H](Cc2ccc(O)cc2)N(CC2CCCCC2)C1=S,-62*,·,13µM*,·,10µM*,·
COc1cc(C(CC(=O)Nc2cc(C)ccc2C)N2Cc3ccccc3C2=O)cc(OC)c1OC (configuration not stated),·,-3%,?,-9%,-17%,·
Cc1cccc(NC(=O)C(=O)NCC(c2cccnc2)N2CCc3ccccc32)c1C (configuration not stated),·,?,23µM*,-23%,18µM*,·
O=C(CCCN1C(=O)c2cccc3cccc(c23)C1=O)N1CCN(c2ccccc2O)CC1,-14,0%,15µM*,-1%,?,-9%
COc1ccc(NC(=S)Nc2ccc(S(=O)(=O)N3CCCCC3)cc2)cc1,-21,-2%,?,-12%,?,·
NS(=O)(=O)c1ccc(NC(=O)CCC(=O)O)cc1,·,·,0%,·,4%,·
CC(=O)Nc1ccc(S(=O)(=O)O)c2cc(S(=O)(=O)O)c(N=Nc3ccc(N=Nc4ccc(S(=O)(=O)O)cc4)c4ccc(S(=O)(=O)O)cc34)c(O)c12,·,-6%,13µM*,-26%,8.9µM*,·
COc1ccc(C)cc1-n1nnnc1SCc1cc(=O)n2cc(C)ccc2n1,-28,-4%,7.3µM*,-10%,8.2µM*,5%
SMILES,IL-1B inflam inh,TGFb SMAD3 inh,TDP1 cell noCPT,HepG2 tox,TDP1 cell CPT,S-ASM inh
CCS(=O)(=O)NC(C)C(c1cccs1)N1CCN(c2ccc(F)cc2)CC1 (configuration not stated),16,1%,21µM*,-30%,?,-1%
COc1ccc(-c2cnnn2-c2ccc(NC(=O)c3ccc(S(=O)(=O)N4CCCCC4)cc3)cc2)cc1OC,-22,?,12µM*,-67%,21µM*,-1%
CCOc1cccc(OCCCn2c(-c3ccc(Br)cc3)nc3ccccc3c2=O)c1,·,-10%,-19%,-45%,-26%,·
Cc1ccc(C(=O)OCC(=O)NCc2ccc(Cl)cc2Cl)o1,7,-13%,-21%,1%,?,0%
Cc1ccccc1OCC(=O)NCC(=O)OCc1ccc2ccccc2c1,·,-2%,16µM*,-12%,?,·
O=C(CSCc1nc2ccccc2[nH]1)N1CCN(c2cccc(Cl)c2)CC1,?,?,?,-27%,23µM*,4%
CN(CCOc1ccc(Cl)cc1)C(=O)c1cc(S(=O)(=O)N2CCOCC2)ccc1N1CCCC1,-22,?,21µM*,-18%,16µM*,-15%
c1nc(N2CCC3(CC2)OCCO3)c2c3c(sc2n1)CCCC3,-14,0%,?,-9%,?,-1%
CC1(OC(=O)CCc2ccccc2)C(=O)C=C2C=C(c3ccc(C#N)cc3)N(C3CCCC3)C=C2C1=O (configuration not stated),13,-37%,15µM*,-12%,23µM*,48%
c1ccc(-c2cc(-c3nn4c(-c5ccco5)nnc4s3)c3ccccc3n2)cc1,19,-6%,4.5µM*,-12%,7.1µM*,-18%
CC1=C(C)N(C)[C@H](c2ccccc2Br)[C@H](O)C1=O,-23,1%,5%,4%,-4%,5%
COc1ccccc1CN1C[C@@H]2C[C@@H](c3ccccc3OC)N3CCC[C@@]23C1=O,-15,3%,?,-27%,16µM*,0%
COc1ccc(CCN2CC(C(=O)OCC(=O)N(C)CC(=O)Nc3ccccc3Cl)CC2=O)cc1OC (configuration not stated),0,10%,20%,-6%,1%,0%

# Screening results from PubChem BioAssay.
